# In PubChem BioAssay:
# Calls of active or inactive are those of the source.
# Legend:
# Albumin (Bos taurus) = Albumin (Bos taurus) (UniProt P02769); experiment: compounds binding labelled BSA control protein – biochemical, small-molecule microarray, Alexa647 label, 635/667 nm fluorescence, artefact control for SMM control protein annotation, profiling panel (AID 1118); conditions: BSA-A647 binding, fluorescence 635 nm, higher = more signal;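 further: score merges 667 nm emission intensity and signal-to-noise per printed compound spot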
# Albumin (Bos taurus), sequence (P02769 whole entry, looked up): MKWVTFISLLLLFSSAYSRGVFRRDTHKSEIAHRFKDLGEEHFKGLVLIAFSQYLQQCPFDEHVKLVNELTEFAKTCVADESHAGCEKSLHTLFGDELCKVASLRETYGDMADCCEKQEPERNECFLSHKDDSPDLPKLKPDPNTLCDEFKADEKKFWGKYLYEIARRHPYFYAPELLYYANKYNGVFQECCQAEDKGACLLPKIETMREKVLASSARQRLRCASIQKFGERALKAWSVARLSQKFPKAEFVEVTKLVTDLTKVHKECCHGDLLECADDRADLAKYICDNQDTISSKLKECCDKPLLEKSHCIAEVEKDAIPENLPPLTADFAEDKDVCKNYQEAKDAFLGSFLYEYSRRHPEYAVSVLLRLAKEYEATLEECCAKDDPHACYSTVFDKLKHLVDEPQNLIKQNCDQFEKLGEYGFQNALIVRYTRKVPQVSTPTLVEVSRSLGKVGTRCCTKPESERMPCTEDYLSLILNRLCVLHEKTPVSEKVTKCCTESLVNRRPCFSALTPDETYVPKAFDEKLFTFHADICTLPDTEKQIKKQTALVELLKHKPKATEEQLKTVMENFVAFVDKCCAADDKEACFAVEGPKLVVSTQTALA
# [1] = probe aXIP binding to arrayed compounds – biochemical, NeuroSMM set, 635/667 nm fluorescence, primary screen (AID 1119); conditions: small-molecule microarray, higher = more signal, called active from +8 up or from −8 down;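 further: probe is the protein aXip251-270 applied at 1 µg/mL to compound-printed slides; binding of probe to printed compounds measured as 667 nm fluorescence plus signal to noise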
# [2] = probe aNOTCH3 binding on compound microarray – biochemical, small-molecule microarray, 635/667 nm fluorescence, primary screen (AID 1120); conditions: higher = more signal;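 further: probe is a biotin-tagged antibody raised against NOTCH3 rather than NOTCH3 protein; score merges spot fluorescence near 667 nm with spot signal to noise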
# [3] = probe aNOTCH2 binding on compound microarray – biochemical, small-molecule microarray, 635/667 nm fluorescence, primary screen (AID 1121); conditions: higher = more signal;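 further: score merges feature fluorescence read at 667 nm with its signal to noise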
# [4] = molecular target: Carbonic anhydrase 2 (Homo sapiens) (UniProt P00918); experiment: compounds binding carbonic anhydrase 2 – biochemical, small-molecule microarray, Alexa647-labelled CAII, profiling panel (AID 1122); conditions: CAII-A647 binding fluorescence, higher = more signal
# [5] = COS7 lysate on small-molecule microarray, probe aHis, 635 nm (AID 1123); conditions: COS7 cell lysate, fluorescence, higher = more signal;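 further: z-score combines 667nm fluorescence intensity with signal-to-noise per printed compound spot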
# [6] = probe aLAP1 signal on lysate-treated microarray – cell lysate, small-molecule microarray, COS7 lysate, primary screen (AID 1124); conditions: probe aLAP1, fluorescence, higher = more signal;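 further: lysate comes from COS7 cells expressing LAP1 and is applied at 0.3 µg/mL; score merges spot fluorescence near 667 nm with signal-to-noise over triplicate slides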
# Sam68 (KHDRBS1) = experiment: compounds binding KHDRBS1 protein – biochemical, small-molecule microarray, 635 nm fluorescence, primary screen (AID 1125); conditions: higher = more signal;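 further: score merges 667 nm channel intensity with signal to noise over triplicate slides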
# [7] = test system: Chordin-like protein 2 (CHRDL2); experiment: compounds binding chordin-like 2 – biochemical, small-molecule microarray, 635 nm fluorescence, primary screen (AID 1126); conditions: fluorescence 635 nm, higher = more signal;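 further: printed compound slides probed with Chrdl2 protein at 4 µg/mL for 1 h at 4 C; score merges 667 nm emission intensity with signal to noise over three replicate slides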
# [8] = molecular target: Concanavalin-A (Canavalia ensiformis) (UniProt P02866); experiment: compounds binding concanavalin A lectin – biochemical, small-molecule microarray, Alexa647 label, 635 nm, artefact control for SMM control protein annotation, primary screen (AID 1127); conditions: ConA-A647 binding fluorescence, higher = more signal;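 further: z combines 667 nm emission intensity with signal-to-noise across three replicate slides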
# Concanavalin-A (Canavalia ensiformis), sequence (P02866 whole entry, looked up): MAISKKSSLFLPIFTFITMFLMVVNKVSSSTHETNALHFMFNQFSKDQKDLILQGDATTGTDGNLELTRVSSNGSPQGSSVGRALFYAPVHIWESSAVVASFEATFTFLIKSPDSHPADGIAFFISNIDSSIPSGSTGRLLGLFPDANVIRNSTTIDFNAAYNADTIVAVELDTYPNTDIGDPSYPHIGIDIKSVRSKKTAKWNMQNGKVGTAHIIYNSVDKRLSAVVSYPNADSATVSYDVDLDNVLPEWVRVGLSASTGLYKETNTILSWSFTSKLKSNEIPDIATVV
# [9] = compounds binding Alexa647 anti-His antibody – biochemical, small-molecule microarray, 635 nm fluorescence, artefact control for SMM control protein annotation, primary screen (AID 1128); conditions: higher = more signal;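 further: score merges feature fluorescence with signal-to-noise for each printed compound spot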
# [10] = test system: Human papillomavirus type 1a E7 protein (residues 1-88); experiment: HPV1a E7 small-molecule binders, primary screen, biochemical, small-molecule microarray, residues 1-88, 635 nm (AID 1129); conditions: small-molecule microarray binding, fluorescence 635 nm; higher = more signal
# [11] = molecular target: Focal adhesion kinase 1 (Homo sapiens) (UniProt Q05397); experiment: PTK2 protein binding on printed compound slides – biochemical, small-molecule microarray, 635/667 nm fluorescence, BSA, DTT, primary screen (AID 1130); conditions: 635 nm fluorescence, higher = more signal;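 further: composite of spot emission at 667 nm and signal to noise over triplicate slides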
# Focal adhesion kinase 1 (Homo sapiens), sequence (Q05397 whole entry, looked up): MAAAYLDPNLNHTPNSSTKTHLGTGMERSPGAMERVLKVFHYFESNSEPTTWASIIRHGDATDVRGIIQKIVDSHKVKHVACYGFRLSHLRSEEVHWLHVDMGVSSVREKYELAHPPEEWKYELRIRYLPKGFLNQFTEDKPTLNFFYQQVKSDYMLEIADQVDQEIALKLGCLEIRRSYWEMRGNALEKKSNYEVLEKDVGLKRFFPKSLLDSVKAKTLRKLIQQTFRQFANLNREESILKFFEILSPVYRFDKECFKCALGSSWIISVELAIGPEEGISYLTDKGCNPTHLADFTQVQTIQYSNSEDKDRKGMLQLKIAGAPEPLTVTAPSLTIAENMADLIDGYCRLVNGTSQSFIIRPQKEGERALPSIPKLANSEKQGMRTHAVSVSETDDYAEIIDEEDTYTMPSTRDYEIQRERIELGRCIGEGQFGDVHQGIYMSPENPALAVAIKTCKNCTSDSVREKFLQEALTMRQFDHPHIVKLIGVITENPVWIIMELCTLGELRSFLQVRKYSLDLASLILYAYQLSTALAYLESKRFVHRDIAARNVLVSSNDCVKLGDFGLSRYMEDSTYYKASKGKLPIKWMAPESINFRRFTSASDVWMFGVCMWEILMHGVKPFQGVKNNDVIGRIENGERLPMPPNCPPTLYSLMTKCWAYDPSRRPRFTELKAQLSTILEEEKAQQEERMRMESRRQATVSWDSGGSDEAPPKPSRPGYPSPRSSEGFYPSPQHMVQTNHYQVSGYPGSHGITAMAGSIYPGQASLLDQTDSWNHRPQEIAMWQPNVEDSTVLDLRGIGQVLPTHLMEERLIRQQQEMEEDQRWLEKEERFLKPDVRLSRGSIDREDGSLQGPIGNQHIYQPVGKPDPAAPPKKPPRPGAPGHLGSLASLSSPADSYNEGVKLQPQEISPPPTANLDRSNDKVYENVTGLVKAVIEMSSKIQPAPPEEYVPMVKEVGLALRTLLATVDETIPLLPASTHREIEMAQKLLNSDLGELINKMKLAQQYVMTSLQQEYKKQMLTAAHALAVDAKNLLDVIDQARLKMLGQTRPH
# [12] = test system: Fibrinogen (Alexa647-labelled); experiment: Alexa647-fibrinogen binding to printed small molecules – biochemical, small-molecule microarray, 635/667 nm fluorescence, artefact control for SMM control-protein annotation, profiling panel (AID 1131); conditions: fibrinogen-A647 binding fluorescence, higher = more signal;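 further: z-score merges 667 nm fluorescence with per-spot signal-to-noise over triplicate slides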
# [13] = molecular target: Follistatin (Homo sapiens) (UniProt P19883); experiment: FST protein binding to printed compounds – biochemical, small-molecule microarray, 635/667 nm fluorescence, primary screen (AID 1132); conditions: 635 nm fluorescence, higher = more signal
# Follistatin (Homo sapiens), sequence (P19883 whole entry, looked up): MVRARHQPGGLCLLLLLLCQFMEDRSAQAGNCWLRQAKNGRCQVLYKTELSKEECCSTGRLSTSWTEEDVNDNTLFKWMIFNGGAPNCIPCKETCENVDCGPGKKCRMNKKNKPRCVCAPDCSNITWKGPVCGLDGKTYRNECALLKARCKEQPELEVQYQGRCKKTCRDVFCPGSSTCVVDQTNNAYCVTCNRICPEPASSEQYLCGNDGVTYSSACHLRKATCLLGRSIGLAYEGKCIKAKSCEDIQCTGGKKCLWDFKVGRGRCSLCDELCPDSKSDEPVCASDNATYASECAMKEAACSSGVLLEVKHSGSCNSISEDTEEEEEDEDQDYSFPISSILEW
# [14] = molecular target: Fibroblast growth factor 2 (Homo sapiens) (UniProt P09038); experiment: basic fibroblast growth factor binding to printed compounds – biochemical, small-molecule microarray, 635/667 nm fluorescence, primary screen (AID 1133); conditions: FGF2, fluorescence 635/667, higher = more signal
# Fibroblast growth factor 2 (Homo sapiens), sequence (P09038 whole entry, looked up): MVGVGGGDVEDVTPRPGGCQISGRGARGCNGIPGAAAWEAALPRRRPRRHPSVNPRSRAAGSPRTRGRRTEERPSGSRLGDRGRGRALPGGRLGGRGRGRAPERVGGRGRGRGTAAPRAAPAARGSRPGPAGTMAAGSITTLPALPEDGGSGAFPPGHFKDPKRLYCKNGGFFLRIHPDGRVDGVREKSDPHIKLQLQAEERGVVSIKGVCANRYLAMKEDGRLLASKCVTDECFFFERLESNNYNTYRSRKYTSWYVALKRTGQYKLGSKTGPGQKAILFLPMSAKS
# [15] = JC-1 mitochondrial potential readout, lung cancer cells – cell-based, A549, JC-1 fluorescence, basal, 24 h, 100 nL, profiling panel (AID 1138); conditions: higher = more signal;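 further: A549 lung adenocarcinoma cells under basal conditions with no added stimulus; test concentration not given here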
# Lefty1 = Lefty1 protein binding to printed compounds – biochemical, small-molecule microarray, 635/667 nm fluorescence, primary screen (AID 1139); conditions: fluorescence 635/667, higher = more signal
# [16] = test system: wheat germ agglutinin (Triticum aestivum), Alexa647-labelled; experiment: Alexa647-WGA lectin binding to printed small molecules – biochemical, small-molecule microarray, 635/667 nm fluorescence, artefact control for SMM control-protein annotation, profiling panel (AID 1140); conditions: WGA-A647 binding, 635 nm fluorescence, higher = more signal;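 further: score merges 667 nm feature emission with signal to noise over triplicate slides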
# [17] = molecular target: Luciferin 4-monooxygenase (Photinus pyralis) (UniProt P08659); experiment: inhibition of purified Photinus pyralis luciferase – biochemical, luminescence, purified enzyme, 2006 set, primary screen (AID 1141); conditions: purified firefly luciferase, SteadyGlo luminescence, 30 min; higher = more signal, called active from +8 up or from −8 down;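 further: cell-free assay with purified firefly luciferase at 100 ng per well in PBS; test concentration not given here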
# Luciferin 4-monooxygenase (Photinus pyralis), sequence (P08659 whole entry, looked up): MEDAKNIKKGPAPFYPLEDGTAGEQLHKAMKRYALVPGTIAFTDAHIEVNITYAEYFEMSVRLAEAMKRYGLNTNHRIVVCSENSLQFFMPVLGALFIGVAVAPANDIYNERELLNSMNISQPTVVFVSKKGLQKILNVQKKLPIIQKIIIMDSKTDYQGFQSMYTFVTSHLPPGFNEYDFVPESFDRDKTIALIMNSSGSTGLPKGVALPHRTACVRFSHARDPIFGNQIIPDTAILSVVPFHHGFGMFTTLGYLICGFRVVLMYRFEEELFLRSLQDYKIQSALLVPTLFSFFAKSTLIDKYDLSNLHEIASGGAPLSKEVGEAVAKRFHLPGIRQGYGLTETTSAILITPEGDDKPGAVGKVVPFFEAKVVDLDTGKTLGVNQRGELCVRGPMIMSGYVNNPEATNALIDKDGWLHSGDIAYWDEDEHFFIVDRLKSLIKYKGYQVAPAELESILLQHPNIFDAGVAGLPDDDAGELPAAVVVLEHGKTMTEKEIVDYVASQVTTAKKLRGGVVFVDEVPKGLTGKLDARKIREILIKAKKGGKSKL
SMILES,composite z-score (Albumin (Bos taurus)),composite Z-score [1],composite z-score [2],composite z-score [3],composite z-score [4],composite z-score [5],composite z-score [6],composite z-score (Sam68 (KHDRBS1)),composite z-score [7],composite z-score [8],composite z-score [9],composite z-score [10],composite z-score [11],composite z-score [12],composite z-score [13],composite z-score [14],z-score [15],composite z-score (Lefty1),composite z-score [16],z-score [17]
O=C1O[C@@H](c2ccccc2)[C@@H](c2ccccc2)N2[C@@H](c3ccc(OCCO)cc3)[C@]3(C(=O)Nc4ccc(C#CC5(O)CCCCCC5)cc43)[C@@H](C(=O)O)[C@H]12,0.572,-0.014 (inactive),0.0745,-0.0725,0.685,0.969,0.58,1.34,-0.458,0.994,2.8,1.18,1.24,0.832,0.776,0.155,0.741,0.68,0.601,-2.86 (inactive)
COC(=O)C[C@H]1O[C@@]2(C[C@@H]1[Si](C)(C)C)C(=O)N(C)c1ccccc12,0.18,-0.701 (inactive),0.0306,-0.111,0.288,0.689,0.186,0.86,0.268,0.332,0.324,0.643,-0.203,0.78,0.501,0.0172,1.63,0.453,0.0729,-1.85 (inactive)
CCOC(=O)C[C@H]1[C@H](OC(=O)Cc2ccc3c(c2)OCO3)[C@@H](NC(=O)c2ccc3ccccc3n2)c2cc(OCCCO)ccc2N1C(=O)Cc1ccc(OC)cc1,0.635,0.378 (inactive),0.169,-0.0286,0.276,0.654,0.0887,0.91,-0.17,0.774,0.337,0.672,-0.307,0.557,0.72,0.394,1.26,0.577,0.391,-0.628 (inactive)
CN(C)c1ccc(C(O)C2C=CC3C(=O)N(Cc4ccccc4)C(=O)C3N2n2cnnc2)cc1 (stereo not given),-0.184,0.111 (inactive),-0.0023,-0.0993,0.244,0.0348,-0.0894,-0.671,0.245,-0.46,0.108,0.115,-0.535,0.32,0.225,0.239,-0.269,-0.231,0.0743,-1.66 (inactive)
[N-]=[N+]=Nc1ccccc1[C@H]1OC(c2ccc(OCCCO)cc2)=N[C@@]1(Cc1ccccc1)C(=O)NCC(O)CO (stereo not given in full),0.793,0.0774 (inactive),0.0372,-0.174,0.444,3.2,-0.142,0.495,-0.832,0.962,1.67,1.21,0.0145,0.959,1.06,-0.551,0.586,-0.498,0.966,-5.02 (inactive)
C=C(CCCC)/C(=C/C[C@H](OC(=O)c1ccncc1)c1ccc(OCCO)cc1)c1cnc2ccccc2c1,0.667,-0.0072 (inactive),0.0533,-0.0891,0.755,1.74,0.111,1.31,1.11,1.13,2.06,1.23,0.525,0.892,1.28,1.02,2.39,1.27,1.36,-1.83 (inactive)
CC(C)N1C(=O)c2ccccc2[C@](C)(C(=O)NCC(F)(F)F)[C@@H]1c1ccc(CO)cc1,-0.267,-0.415 (inactive),-0.407,0.0344,0.852,2.55,1.14,-0.701,-0.912,-1.22,-0.851,-0.432,-0.749,-1.07,-1.02,-0.337,0.607,-1.5,0.594,-1.17 (inactive)
COc1ccc([Si](C)(C)[C@H]2[C@H](CC(=O)N3Cc4ccccc4C[C@H]3CO)O[C@@]3(C(=O)N(C)c4c(Br)cc(C)cc43)[C@@H]2C)cc1,0.238,0.298 (inactive),0.0643,-0.164,0.0971,0.787,0.152,1.1,0.7,1.06,0.533,0.777,0.172,0.636,1.34,1.24,-0.224,1.58,0.655,-0.0165 (inactive)
O=C1C[C@@](C(=O)NC2CC2)(c2ccc([N+](=O)[O-])cc2)[C@@H](c2ccc(CO)cc2)N1C1CCCCC1,0.535,0.002 (inactive),0.11,-0.0995,0.512,2.7,0.0901,1.28,0.43,0.704,2.79,1.23,0.333,0.122,1.3,1.64,-0.282,0.894,0.407,0.997 (inactive)
[N-]=[N+]=Nc1ccccc1C[C@@]1(C(=O)NCC(O)CO)N=C(c2ccc(OCCCO)cc2)O[C@@H]1c1ccccc1 (stereo not given in full),0.579,-0.362 (inactive),-0.152,0.0231,0.719,2.01,0.353,0.206,-1.26,0.446,-0.0048,1.2,0.206,0.54,-0.327,0.0559,1,-0.867,0.436,-2.44 (inactive)
